From PubChem BioAssay (Tox21)
Unmarked numbers belong to inactive results. Records with an inconclusive call do not appear. Where a call stands in place of a potency, no number is given. Calls of active or inactive are those of the source. Unless noted, calls follow the shape of the dose curve; as a rule, active = well fitted curve in the direction sought with a large enough effect in the repeat runs; inconclusive = weak or mixed curves; inactive = no such curve, though single readings can be large; an effect the other way counts as inactive or inconclusive.

What was measured:
[1] = biological target: Luciferin 4-monooxygenase (Photinus pyralis) (UniProt P08659); experiment: qHTS assay to identify small molecule inhibitors of firefly luciferase (AID 1224835); also: nearly all actives have a fitted effect of over 25% in size; also: potency is read from the fitted curve at half-maximal effect
Sequence of Luciferin 4-monooxygenase (Photinus pyralis) (P08659 whole entry, looked up): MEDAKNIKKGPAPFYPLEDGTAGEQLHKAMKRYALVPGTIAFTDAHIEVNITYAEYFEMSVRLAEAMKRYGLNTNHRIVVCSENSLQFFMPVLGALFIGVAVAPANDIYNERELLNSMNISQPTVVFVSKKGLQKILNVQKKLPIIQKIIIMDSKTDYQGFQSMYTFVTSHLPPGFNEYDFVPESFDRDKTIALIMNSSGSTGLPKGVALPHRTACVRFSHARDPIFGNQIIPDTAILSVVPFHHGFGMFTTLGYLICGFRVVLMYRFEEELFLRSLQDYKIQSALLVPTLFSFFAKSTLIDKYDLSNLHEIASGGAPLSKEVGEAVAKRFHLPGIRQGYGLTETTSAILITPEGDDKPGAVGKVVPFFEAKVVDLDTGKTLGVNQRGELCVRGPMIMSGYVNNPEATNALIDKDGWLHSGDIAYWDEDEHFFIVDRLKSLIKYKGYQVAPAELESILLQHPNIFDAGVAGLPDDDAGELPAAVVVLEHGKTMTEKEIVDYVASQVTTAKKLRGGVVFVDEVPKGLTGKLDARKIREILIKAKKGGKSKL
Outline: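 Quantitative HTS format; KM concentrations of both substrates. Purified P. pyralis FLuc activity quantified from luminescence images.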

[2] = qHTS assay to identify small molecule agonists of the constitutive androstane receptor (CAR) signaling pathway - cell viability counter screen (AID 1224836); also: nearly all actives have a fitted effect of over 45% in size
Outline: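 HepG2 cells stably carrying hCAR and a CYP2B6-2.2kb reporter were plated 4 h, then given compounds at 15 concentrations plus PK11195 (final 0.75 uM). After 23 h at 37 C, viability was read by CellTiter-Fluor fluorescence.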

[3] = qHTS assay to identify small molecule antagonists of the constitutive androstane receptor (CAR) signaling pathway - cell viability counter screen (AID 1224837); also: nearly all actives have a fitted effect of over 45% in size
Outline: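 Fluorescence from CellTiter-Fluor served as the viability signal. Human hepatoma HepG2 cells stably bearing hCAR and CYP2B6-2.2kb received compound plus CITCO (50 nM final) for 23 hr.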

[4] = qHTS assay to identify small molecule antagonists of the estrogen related receptor signaling pathway with the pleiotropic PPARgamma coactivator (PGC) from Tox21 10K library - cell viability counter screen (AID 1224840; active = well fitted cell-killing curve with a large enough effect in the repeat runs, not every such curve was filed as active; also: nearly all actives have a fitted effect of over 40% in size)
Outline: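 Compounds in DMSO, alongside positive and negative controls, were pinned onto PGC/ERR cells (2,000 per well). Exposure lasted 17.5 hours at 37 C, followed by a 30-minute CellTiter-Fluor incubation and fluorescence reading.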

[5] = qHTS assay to identify small molecule agonists of the hypoxia (HIF-1) signaling pathway - cell viability counter screen (AID 1224844; calls by dose curve; also: nearly all actives have a fitted effect of over 50% in size; also: potency is read from the fitted curve at half-maximal effect)
Outline: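 Luminescent ATP content (CellTiter-Glo, 30 min, room temperature) served as the viability measure in HRE-bla ME-180 cells exposed to compounds for 17 hrs in low-serum medium (0.5% dialyzed FBS).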

[6] = qHTS assay to identify small molecule agonists of H2AX (AID 1224845; active = well fitted activation curve with a large enough effect in the signal ratio in the repeat runs, not every such curve was filed as active; the % refers to the signal ratio)
Outline: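 Wild-type CHO-K1 cells plated overnight, then exposed 3 hr at 37C to compounds at 15 concentrations (0.76% DMSO). Lysed, then HTRF anti-pH2AX(S139)-cryptate/anti-H2AX-d2 detection after 24 hr at room temperature; emissions 665 and 620 nm.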

[7] = qHTS assay to identify small molecule agonists of the hypoxia (HIF-1) signaling pathway (AID 1224846; active = well fitted activation curve with a large enough effect in the signal ratio in the repeat runs, not every such curve was filed as active; the % refers to the signal ratio)
Outline: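 Measured by blue/green FRET after loading CCF4-AM: beta-lactamase expressed from a hypoxia response element in ME-180 cells. Test agents were delivered in DMSO and left 17 hrs; cells had been plated 5 hrs earlier in low-serum (0.5% dialyzed FBS) medium.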

[8] = qHTS assay to identify small molecule agonists of H2AX - cell viability counter screen (AID 1224847; calls by dose curve; also: top concentration of the series differs between compounds; nearly all actives have a fitted effect of over 30% in size)
Outline: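 Wild-type CHO-K1 cells (10% FBS medium) were plated overnight at 37C, exposed to compounds at 15 concentrations for 3 hr at 37C (0.76% DMSO final), and viability was read as CellTiter-Glo luminescence after 30 min at room temperature.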

[9] = qHTS RealTime-Glo MT Cell Viability Assay in HepG2 cells - 24 hour (AID 1224867); also: nearly all actives have a fitted effect of over 50% in size
Outline: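 Luminescence read-out: viable HepG2 cells reduce a prosubstrate to a NanoLuc substrate, giving a signal proportional to live cell number. Reads taken at 0, 8, 16, 24, 32 and 40 h of compound exposure at 37 C.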

[10] = A CellTox Green Cytotoxicity Assay to monitor cytotoxicity in HEK293 cells - 0 hour (AID 1224869); also: nearly all actives have a fitted effect of over 50% in size
Outline: (§1)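 Each value comes from one timepoint of a single continuous run in which HEK293 cells with CellTox Green were exposed to compound for up to 40 h at 37 C, dye fluorescence rising with cell death.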

[11] = qHTS RealTime-Glo MT Cell Viability Assay in HepG2 cells - 40 hour (AID 1224870); also: nearly all actives have a fitted effect of over 50% in size
Outline: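 HepG2 cells mixed with RealTime-Glo MT reagents (NanoLuc plus cell-permeant prosubstrate) were seeded at 600 cells/well, incubated 5 h at 37 C/5% CO2, then pinned with compounds in DMSO; nonlytic luminescence tracked viability during 40 h treatment.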

[12] = A CellTox Green Cytotoxicity Assay to monitor cytotoxicity in HEK293 cells - 40 hour (AID 1224871); also: nearly all actives have a fitted effect of over 45% in size
Outline: as §1

[13] = biological target: Thyrotropin receptor (Homo sapiens) (UniProt P16473); experiment: qHTS assay to identify small molecule agonists of the thyroid stimulating hormone receptor (TSHR) signaling pathway (AID 1224843; calls by dose curve; also: nearly all actives have a fitted effect of over 45% in size)
Sequence of Thyrotropin receptor (Homo sapiens) (P16473 whole entry, looked up): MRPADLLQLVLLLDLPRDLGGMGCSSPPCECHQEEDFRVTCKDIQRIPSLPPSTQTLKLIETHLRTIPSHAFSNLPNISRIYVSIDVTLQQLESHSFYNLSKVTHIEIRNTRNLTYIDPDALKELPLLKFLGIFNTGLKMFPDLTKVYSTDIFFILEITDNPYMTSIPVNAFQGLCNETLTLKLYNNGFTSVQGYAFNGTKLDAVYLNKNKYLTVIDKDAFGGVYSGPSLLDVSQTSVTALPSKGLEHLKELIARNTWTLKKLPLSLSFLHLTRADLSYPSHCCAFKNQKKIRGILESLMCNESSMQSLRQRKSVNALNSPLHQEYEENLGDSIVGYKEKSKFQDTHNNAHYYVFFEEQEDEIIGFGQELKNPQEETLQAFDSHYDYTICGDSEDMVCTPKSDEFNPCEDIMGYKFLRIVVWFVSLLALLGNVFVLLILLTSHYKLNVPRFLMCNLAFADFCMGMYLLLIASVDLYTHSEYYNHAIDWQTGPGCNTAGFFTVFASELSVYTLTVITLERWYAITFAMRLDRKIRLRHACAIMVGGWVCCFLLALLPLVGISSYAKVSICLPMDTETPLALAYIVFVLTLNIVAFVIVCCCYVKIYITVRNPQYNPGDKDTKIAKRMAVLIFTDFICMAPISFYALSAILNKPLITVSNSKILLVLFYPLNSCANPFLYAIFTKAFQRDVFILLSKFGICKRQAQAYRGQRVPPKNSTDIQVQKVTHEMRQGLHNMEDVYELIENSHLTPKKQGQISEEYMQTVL
Outline: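 Cell line HEK293 with TSHR; density 800/well. Exposure 30 min RT. Readout HTRF cAMP (cAMP-d2/anti-cAMP-cryptate), 1 h RT before reading.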

[14] = qHTS RealTime-Glo MT Cell Viability Assay in HEK293 cells - 32 hour (AID 1224868); also: nearly all actives have a fitted effect of over 50% in size; also: potency is read from the fitted curve at half-maximal effect
Outline: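 Nonlytic real-time viability readout: viable cells convert prosubstrate to NanoLuc substrate, giving luminescence proportional to live cell number. HEK293, 600 cells/well, compound added after 5 h, continuous culture at 37 C.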

[15] = biological target: Nuclear receptor subfamily 1 group I member 3 (Homo sapiens) (UniProt Q14994); experiment: qHTS assay to identify small molecule antagonists of the constitutive androstane receptor (CAR) signaling pathway (AID 1224838); also: nearly all actives have a fitted effect of over 40% in size
Sequence of Nuclear receptor subfamily 1 group I member 3 (Homo sapiens) (Q14994 whole entry, looked up): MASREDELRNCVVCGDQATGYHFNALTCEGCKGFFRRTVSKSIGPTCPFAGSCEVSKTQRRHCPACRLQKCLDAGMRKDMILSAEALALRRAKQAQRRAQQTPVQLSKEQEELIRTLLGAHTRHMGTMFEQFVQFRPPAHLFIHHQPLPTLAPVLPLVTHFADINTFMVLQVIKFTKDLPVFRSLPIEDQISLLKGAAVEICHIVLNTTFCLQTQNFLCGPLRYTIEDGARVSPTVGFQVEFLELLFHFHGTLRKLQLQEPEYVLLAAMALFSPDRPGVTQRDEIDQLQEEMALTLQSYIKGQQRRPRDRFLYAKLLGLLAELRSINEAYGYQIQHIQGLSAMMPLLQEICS
Outline: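 Quantitative HTS in double-stable HepG2-CYP2B6-hCAR cells. After 4 h plating, cells get compound (15 concentrations) and CITCO at 50 nM final, incubate 24 h at 37 C, then ONE-Glo luminescence is read.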

[16] = biological target: Nuclear receptor subfamily 1 group I member 3 (Homo sapiens) (UniProt Q14994); experiment: qHTS assay to identify small molecule agonists of the constitutive androstane receptor (CAR) signaling pathway (AID 1224839);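 also: HepG2 cells stably carrying human CAR and a CYP2B6 luciferase reporter; nearly all actives have a fitted effect of over 15% in size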
Outline: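 HepG2 cells stably expressing hCAR and a CYP2B6-2.2kb luciferase reporter were treated with compounds at 15 concentrations plus 0.75 uM PK11195 (final) for 24 h at 37 C; luminescence was read after ONE-Glo addition.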

[17] = qHTS assay to identify small molecule antagonists of the estrogen related receptor signaling pathway with the pleiotropic PPARgamma coactivator (PGC) from Tox21 10K library (AID 1224841; call rule not given here; also: potency is read from the fitted curve at half-maximal effect)
Outline: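 Compound exposure ran 18 hours at 37 C in PGC/ERR cells (2,000/well) that had first rested 6 hours in a 37 C/5% CO2 incubator. Luciferase activity was then detected with One-Glo after a 30-minute room-temperature step.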

[18] = qHTS assay to identify small molecule agonists of the estrogen related receptor signaling pathway with the pleiotropic PPARgamma coactivator (PGC) from Tox21 10K library (AID 1224842); also: nearly all actives have a fitted effect of over 15% in size
Outline: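 PGC/ERR reporter cells (NTP line) were seeded 2,000 per well, rested 6 h at 37 C/5% CO2, then pin-dosed with compounds in DMSO for 18 h at 37 C; luciferase read by One-Glo luminescence after 30 min at room temperature.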

[19] = qHTS assay to identify small molecule agonists of the estrogen related receptor (ERR) signaling pathway from Tox21 library (AID 1224849; calls by dose curve; also: nearly all actives have a fitted effect of over 15% in size); conditions: ERR reporter cell line, ONE-Glo luciferase, 18 h; at 92.4 µM (top of the series) unless noted
Outline: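 We plated ERR reporter cells, waited 6 h, added compounds in DMSO by pin tool and incubated them 18 h at 37 C. ONE-Glo was then added and luminescence read after 30 min.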

[20] = qHTS assay to identify small molecule antagonists of the estrogen related receptor (ERR) signaling pathway from Tox21 library (AID 1224848); also: nearly all actives have a fitted effect of over 50% in size; also: potency is read from the fitted curve at half-maximal effect
Outline: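 Screening used an ERR reporter line supplied by NTP, exposed for 18 h at 37 C to library compounds delivered in DMSO. Signal was luciferase luminescence developed with ONE-Glo at room temperature for 30 min.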

Row | Structure (SMILES) | Potency [1] | Potency [2] | Potency [3] | Potency [4] | Potency [5] | Potency [6] | outcome [7] | Potency [8] | outcome [9] | Potency [10] | Potency [11] | Potency [12] | Potency [13] | Potency [14] | Potency [15] | Potency [16] | Potency [17] | Potency [18] | activity change, positive = activation [19] | Potency [20]
1 | CS(C)=O | inactive | inactive | inactive | inactive | inactive | inactive | inactive | inactive | inactive | inactive | inactive |  |  |  |  |  |  |  |  | 
2 | O=C(O)c1ccccc1[N+](=O)[O-] | inactive | inactive | inactive | inactive | inactive | inactive | inactive | inactive | inactive | inactive |  | inactive |  |  |  |  |  |  |  | 
3 | COc1ccc(/C=C/S(=O)(=O)NC(=O)c2ccc(C)cc2Cl)cc1 | 79.6 µM (active) | inactive | inactive | inactive | inactive | inactive | inactive | inactive | inactive | inactive |  | inactive | inactive |  |  |  |  |  |  | 
4 | CCCC(=O)OCCC(C)C | inactive | inactive | inactive |  |  | inactive |  | inactive | inactive | inactive | inactive | inactive | inactive | inactive |  |  |  |  |  | 
5 | CCCCCCCCC(=O)OCC(C)OC(=O)CCCCCCCC (stereo unspecified) | inactive | inactive |  | inactive | inactive | inactive | inactive | inactive | inactive | inactive | inactive | inactive |  |  | inactive | inactive |  |  |  | 
6 | Cc1ccc(Cl)c(OCC(O)CNC(C)(C)C)c1 (stereo unspecified) | inactive | inactive | inactive | inactive | inactive | inactive | inactive | inactive | inactive | inactive | inactive | inactive |  | inactive |  |  |  |  |  | 
7 | CCN(CCCCOC(=O)c1ccc(OC)c(OC)c1)C(C)Cc1ccc(OC)cc1 (stereo unspecified) | inactive | inactive |  | inactive | inactive | inactive |  | inactive | inactive | inactive | inactive |  | inactive |  | inactive | inactive | inactive | inactive | -16.6% [at 42.5 µM] | 
8 | CCOC(C)OCC | inactive | inactive | inactive | inactive | inactive |  | inactive | inactive | inactive | inactive |  | inactive |  | inactive |  |  |  |  |  | 
9 | C[C@H]1C[C@H]2[C@@H]3CCC4=CC(=O)C=C[C@]4(C)[C@@]3(F)[C@@H](O)C[C@]2(C)[C@@]1(O)C(=O)COP(=O)(O)O | inactive | inactive | inactive | inactive | inactive | inactive | inactive | inactive | inactive | inactive | inactive | inactive | inactive | inactive |  |  |  |  |  | 
10 | O=C(NC1CCN(CCc2c[nH]c3ccccc23)CC1)c1ccccc1 | inactive | inactive |  | inactive | inactive | inactive |  | inactive | inactive | inactive |  | inactive | inactive | 7.56 µM (active) | inactive | inactive |  |  |  | 
11 | C=CC(=O)OCCCCCCCCCC | inactive | inactive |  | inactive | inactive | inactive | inactive |  | inactive | inactive | inactive | inactive | inactive | inactive | inactive | inactive | inactive | inactive | 2.6% | inactive
12 | OCC(O)c1ccccc1 (stereo unspecified) | inactive | inactive | inactive | inactive | 38.9 µM (active) | inactive |  |  | inactive | inactive | inactive | inactive | inactive | inactive |  |  |  |  |  | 
13 | O=C(C1CCCCC1)N1CC(=O)N2CCCc3ccccc3C2C1 (stereo unspecified) | inactive | inactive | inactive | inactive |  | inactive |  | inactive | inactive | inactive | inactive | inactive | inactive | inactive |  |  |  |  |  | 
14 | O=C(N[C@@H](Cc1ccccc1)[C@@H](O)C(=O)N1C[C@@H](O)[C@@H](O)C1)c1cc2cc(Cl)ccc2[nH]1 | inactive | inactive | inactive |  | inactive |  | inactive | inactive | inactive | inactive | inactive | inactive | inactive |  |  |  | 54.5 µM (active) | inactive | -40.7% | 54.5 µM (active)
15 | CC(C)=CCC[C@H](C)CCO | inactive | inactive | inactive | inactive |  | inactive | inactive |  | inactive | inactive |  | inactive | inactive | inactive |  |  |  |  |  | 
16 | CC(Cc1ccccc1)(NC(=O)CN)c1ccccc1 (stereo unspecified) | inactive | inactive | inactive | inactive | inactive | inactive | inactive | inactive | inactive | inactive | inactive | inactive |  | inactive |  |  |  |  |  | 
17 | OCCCO | inactive | inactive | inactive | inactive | inactive | inactive |  | inactive | inactive | inactive | inactive |  | inactive | inactive |  |  |  |  |  | 
18 | Cc1cccc(C)c1NC(=O)CN1CCCC1 | inactive | inactive | inactive | inactive | inactive | inactive | inactive | inactive | inactive | inactive | inactive | inactive | inactive | inactive |  |  |  |  |  | 
